Results from PubChem BioAssay.

assay: inhibitors of Chlamydomonas gravitaxis, primary screen, whole organism, Chlamydomonas reinhardtii, WT vs cilia-less mutant, absorbance, 96-well (AID 463189); settings: OD600 absorbance, 2 days, at 10 µM, hits give high values;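 active means inhibition at or above 50% relative to wild type and mutant plate controls; inactive means inhibition below 50%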;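 further: 0% = wild type cc124 cells in DMSO and 100% = ciliumless bld1 mutant cells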

inhibition, inactive:
COc1cc(C(O)CO)ccc1O (stereo not given) 1.74%, CC[N+](CC)(CC)CC(=O)Nc1c(C)cccc1C 6.77%, COc1cc2c(cc1C(F)(F)F)N(C(=O)Nc1cc(F)cc(-c3cccnc3)c1)CC2 0.852%, COc1ccc(CCNC[C@@H](O)c2ccc(O)cc2)cc1OC -0.226%, CC[C@@H]1Cc2cc(O)ccc2C2=C1c1ccc(O)cc1C[C@H]2CC 0.094%, O=c1[nH]c2cc(Cl)ccc2c(O)c1-c1ccc(Oc2ccccc2)cc1 5.4%, NC(=NCCC[C@H](N)C(=O)O)NO -1.45%, COC(=O)[C@H](NC(=O)c1cc(-c2ccccc2)nc2ccccc12)c1ccccc1 1.92%, N.N.O=C(O)C1(C(=O)O)CCC1.[Pt+2] 3.35%, O=C(Nc1ccc([N+](=O)[O-])cc1Cl)c1cc(Cl)ccc1O 43.4%, Cc1cc(O)c2c(c1)C(=O)c1cc(O)cc(O)c1C2=O -10.7%, COc1ccccc1N1CCN(CCN(C(=O)c2ccc(F)cc2)c2ccccn2)CC1 0.605%, CCOC(=O)c1ncn2c1CN(C)C(=O)c1cc(F)ccc1-2 1.79%, CC(C)C(=O)Nc1ccc([N+](=O)[O-])c(C(F)(F)F)c1 -17.5%, CN(C)c1nc(N)c(C(=O)N=C(N)N)nc1Cl 1.32%, CSC(=N)N 7.24%, O=C(O)C1=CC(=C(c2ccc(O)c(C(=O)O)c2)c2ccc(O)c(C(=O)O)c2)C=CC1=O 0.098%, CCN1CCCC1CNC(=O)c1cc(S(N)(=O)=O)ccc1OC (stereo not given) 2.91%, C[N+](C)(C)CCOC(N)=O 7.07%, Cc1ccc(S(=O)(=O)N[C@@H](Cc2ccccc2)C(=O)CCl)cc1 -2.77%, CC(C)(C)NCC(O)COc1nsnc1N1CCOCC1 (stereo not given) -8.84%, O=C(Nc1cc(C(=O)Nc2ccc(S(=O)(=O)O)cc2S(=O)(=O)O)cc(C(=O)Nc2ccc(S(=O)(=O)O)cc2S(=O)(=O)O)c1)Nc1cc(C(=O)Nc2ccc(S(=O)(=O)O)cc2S(=O)(=O)O)cc(C(=O)Nc2ccc(S(=O)(=O)O)cc2S(=O)(=O)O)c1 10.7%, CC(C)C[C@H](NC(=O)[C@H](O)[C@H](N)Cc1ccccc1)C(=O)O -10.7%, CCCN(CCC)CCc1cccc2c1CC(=O)N2 4.03%, CC1CC2C3CCC4=CC(=O)C=C[C@]4(C)[C@@]3(F)[C@@H](O)C[C@]2(C)[C@@]1(O)C(=O)CO (stereo not given in full) 5.99%, O=C(O)c1ccccc1Nc1ccccc1 8.09%, Cc1ccc(OCC(O)C(C)NC(C)C)c2c1CCC2 (stereo not given) -3.42%, COC(=O)C1=C(C)NC(C)=C([N+](=O)[O-])C1c1ccccc1C(F)(F)F (stereo not given) 5.83%, NC(=O)C1=CN(C2OC(COP(=O)(O)OP(=O)(O)OC[C@H]3O[C@@H](n4cnc5c(N)ncnc54)C(OP(=O)(O)O)[C@H]3O)C(O)C2O)C=CC1 (stereo not given in full) -0.493%, COCc1nc2c([nH]1)c(=O)n(C)c(=O)n2CC(C)C 1.31%, CN(C)CCC(c1ccc(Cl)cc1)c1ccccn1 (stereo not given) 9.56%, COc1cc2nc(N3CCN(C(=O)OCc4ccccc4)C(C(=O)NC(C)(C)C)C3)nc(N)c2cc1OC (stereo not given) -7.21%, COc1c2c(nc3ccccc13)OC(C(C)(O)CO)C2 (stereo not given) 6.88%, C[C@H](O)C(=O)C1=Nc2c(nc(N)[nH]c2=O)NC1 7.45%, CC[N+](CC)(CC)CCOc1cccc(OCC[N+](CC)(CC)CC)c1OCC[N+](CC)(CC)CC 3.26%, O=c1[nH]c(=O)c2nc3ccccc3nc2[nH]1 -4.43%, CO/N=C(\C(=O)N[C@@H]1C(=O)N2C(C(=O)O)=C(COC(C)=O)CS[C@H]12)c1csc(N)n1 (stereo in doubt) 6.36%, COc1cccc2c1[C@@H]1CN(CCCCn3c(=O)[nH]c4c(sc5ncc(-c6ccccc6)nc54)c3=O)C[C@@H]1CO2 4.24%, O=C(O)CCC(NC(=O)c1ccccc1C(=O)O)C(=O)O (stereo not given) 1.62%, CC(N)=NCc1cccc(CN)c1 7.48%
